Where “and” joins values, the source holds several entries; their conditions need not be identical. Identical values can stand only once.
Assays:
Type in all cases: functional
[1] = molecular target: Solute carrier family 2, facilitated glucose transporter member 1 (Homo sapiens) (UniProt P11166); test: ST_JUDE_LEISH: Cytotoxicity at 2uM final concentration against transgenic Leishmania Mexicana promastigotes LmGLUT1 that are glucose transport deficient and complemented with the human glucose transporter GLUT1. Activity is measured by DNA content using SYBR green in vitro
[2] = molecular target: Hexose transporter 1 (Plasmodium falciparum) (UniProt O97467); test: ST_JUDE_LEISH: Cytotoxicity at 2uM final concentration against transgenic Leishmania Mexicana promastigotes LmPfHT that are glucose transport deficient and complemented with the Plasmodium falciparum hexose transporter. Activity is measured by DNA content using SYBR green in vitro
[3] = molecular target: Glucose transporter (Leishmania mexicana) (UniProt O61059); test: ST_JUDE_LEISH: Cytotoxicity at 2uM final concentration against transgenic Leishmania Mexicana promastigotes LmGT2 that are glucose transport deficient and complemented with the L. Mexicana glucose transporter 2. Activity is measured by DNA content using SYBR green in vitro

Sequence of Solute carrier family 2, facilitated glucose transporter member 1 (Homo sapiens) (P11166 whole entry): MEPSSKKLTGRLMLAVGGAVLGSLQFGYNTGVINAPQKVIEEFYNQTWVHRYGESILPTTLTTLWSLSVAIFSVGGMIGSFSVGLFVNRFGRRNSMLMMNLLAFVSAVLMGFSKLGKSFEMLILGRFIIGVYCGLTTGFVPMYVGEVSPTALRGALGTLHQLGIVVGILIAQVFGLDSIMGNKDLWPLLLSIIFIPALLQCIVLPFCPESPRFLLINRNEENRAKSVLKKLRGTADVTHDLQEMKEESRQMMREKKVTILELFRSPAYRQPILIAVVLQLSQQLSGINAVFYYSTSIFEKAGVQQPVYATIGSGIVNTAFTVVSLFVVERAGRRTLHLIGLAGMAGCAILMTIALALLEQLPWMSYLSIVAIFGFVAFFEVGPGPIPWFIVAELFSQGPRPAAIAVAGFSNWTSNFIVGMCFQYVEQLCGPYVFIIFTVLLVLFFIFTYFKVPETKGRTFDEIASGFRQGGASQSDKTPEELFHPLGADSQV

SMILES	inhibition [1]	inhibition [2]	inhibition [3]
Cc1cc(N2CCC(NS(=O)(=O)c3ccc(F)cc3)CC2)nc(Nc2cccc(C#N)c2)n1	39.9%	46.5%	41%
N=C(N)Nc1nc(-c2cccc(NC(=O)CCCCCCCON3C(N)=NC(N)=NC34CCCCC4)c2)cs1	2.45%	4.13%	3.75%
O=[N+]([O-])c1cccc(/C=N/Nc2ccnc3ccc(C(F)(F)F)cc23)c1	4.51%	2.45%	0.3%
CCNC[C@@H](O)[C@H](Cc1ccccc1)NC(=O)c1cc2c3c(c1)c(CC)cn3CCS(=O)(=O)N2C	0.67%	0.11%	-0.02%
COc1ccc(CNC(=O)c2cnc3c(O)cccc3c2Nc2cccc(NC(=O)c3ccc(-c4ccccc4)cc3)c2)cc1	76.8%	79.7%	64.3%
COc1cccc(CNC[C@@H](O)[C@H](Cc2ccccc2)NC(=O)c2cc(C(C)C)cc(N3CCCC3=O)c2)c1	-1.08%	0.91%	-1.21%
COc1ccc2ncc(F)c(C(O)CN3CCC(NCc4ccc5c(n4)NC(=O)CO5)CC3)c2c1 (centres undefined)	-0.67% and 5.77%	2.57% and 4.56%	-3.55% and 1.93%
COc1ccccc1Nc1nc(C)cc(NCc2ccc(-c3c(C)noc3C)cc2)n1	19.5%	9.8%	0.51%
CC1CCN(CCNC(=O)c2ccc3c(=O)n(Cc4ccc(Cl)cc4)c(=S)[nH]c3c2)CC1	1.28%	2.93%	1.91%
O=C(Nc1ccc(-c2cccc(-c3nc4cc(F)ccc4[nH]3)c2)cc1)Nc1ccc(F)c(F)c1F	5.34%	7.02%	6.78%
CCNCc1ccc(-c2cccc(-c3nc4ccccc4[nH]3)c2)cc1	1.09%	1.16%	3.49%
Cc1ccc2[nH]c3c(NCCN(C)C)ncnc3c2c1	0.53%	1.24%	-0.07%
CCN(CC)CCCN(C(=O)Nc1c(Cl)cncc1Cl)c1nc(-c2ccc(F)cc2)cs1	2.47%	2.42%	3.83%
O=C(Nc1ccc(Cl)cc1Cl)NC1CCN(CCCCCNC(=O)C2CC2c2ccc(Cl)c(Cl)c2)CC1 (centres undefined)	10.1%	11.3%	9.23%
N=C1NC(c2ccccc2)(c2ccccc2)C(=O)N1CC=Cc1ccccc1	7.01%	8.66%	4.83%
COc1ccc(CN2CCC(NCc3ccc(C(F)(F)F)cc3)CC2)cc1	19.2%	14.1%	14%
COC(=O)c1ccc(CCC(C)NCC(O)c2cccc(C(F)(F)F)c2)cc1 (centres undefined)	0.8%	0.12%	3.23%
N#Cc1cc(N(CCCOc2cccc(OC(F)(F)F)c2)Cc2ccccc2C(F)(F)F)ccc1C(F)(F)F	-0.77%	-0.39%	0.94%
CCc1ccc(C(=O)NC(=O)c2ccccc2O)cc1	3.44%	3.45%	3.61%
Cc1cc(N[C@@H](Cc2ccccc2)C(=O)NCCOc2ccccc2)nc(Nc2ccccc2)n1	6.08%	6.54%	2.62%
COc1cc2nc(N3CCC(C(N)=O)CC3)nc(NCc3ccccc3)c2cc1OC	3.29%	1.29%	0.48%
Cc1cccc2nc(-c3ccc(-c4cccc(NC(=O)C(C)CN5CCN(C)CC5)c4)cc3)[nH]c12 (centres undefined)	3.33%	0.81%	5.85%
O=C(N[C@@H](Cc1cc(F)cc(F)c1)[C@H](O)CNCc1cccc(C(F)(F)F)c1)c1cc(C2CCCC2)cc(N2CCCC2=O)c1	1.51%	1.51%	1.95%

Source: ChEMBL document CHEMBL3433997, “St. Jude Leishmania screening dataset” (2016)
